Laboratory results taken from publication PMC12701074.

What follows are substances tested against CCT2 (UniProt P78371) (assay: cross-linking mass spectrometry). Settings: SIAB, in cells.

Substance	cross-linked residues
PDCD5, O14737	K66 - C535
CKB, P12277	C254 - K522
CCT4, P50991	C337 - K223

The substances below were run against HSPE1 (UniProt P61604) (assay: cross-linking mass spectrometry). Settings: SIA, in cells.

Substance	cross-linked residues
GAPDH, P04406	C247 - K56
EEF2, P13639	C693 - K56
TPI1, P60174	C218 - K56
